From PubChem BioAssay (EPA / NIEHS) come the findings set out here.

Assay [1] can be described thus: ATG_CRE_CIS: Attagene CIS-FACTORIAL HepG2 Assay for human cAMP Responsive Element (CRE) binding protein 3 (AID 2282926). Particulars: HepG2 CRE cis-reporter, Attagene multiplexed mRNA; actives raise or lower the signal. In outline:
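We dosed HepG2 cells bearing multiple cis-promoter reporter units for 24 h and measured reporter mRNA by RT-PCR with capillary electrophoresis detection. Bidirectional concentration-response fitting used DMSO as negative control.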

Assay [2] deals with CCAAT/enhancer-binding protein beta (Homo sapiens) (UniProt P17676). The experiment in a line: ATG_C_EBP_CIS: Attagene CIS-FACTORIAL HepG2 Assay for human CCAAT/Enhancer Binding Protein (C/EBP) beta (AID 2282927). Particulars: HepG2 Attagene cis-factorial transcription factor reporter; actives raise or lower the signal. In outline: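 Transiently transfected HepG2 (MRTU library, endogenous TF-driven promoters); 24 h dosing; total RNA → oligo(dT) RT → PCR → 6-FAM primer extension → HpaI digest → CE; fit bidirectionally vs DMSO.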

Assay [3] is described as follows: ATG_CMV_CIS: Attagene CIS-FACTORIAL HepG2 Assay for human CMV (Internal Marker) (AID 2282928).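 Note: endpoint acts as a background internal control marker rather than a target.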 Particulars: HepG2 CMV promoter reporter, transcription factor profiling; actives raise or lower the signal. In a few lines:
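After transient transfection of HepG2 with reporter transcription units driven by cis-regulatory promoters, cells receive test chemical for 24 h. Labeled reporter amplicons, digested with HpaI, are sized and quantified by capillary electrophoresis against DMSO.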

Assay [4] is described as follows: ATG_DR4_LXR_CIS: Attagene CIS-FACTORIAL HepG2 Assay for human Liver X Receptor (LXR), DR4 submotif (AID 2282929). Particulars: HepG2 Attagene DR4 cis-reporter, mRNA transcription; actives raise or lower the signal. In a few lines: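 DR4 cis-reporter in HepG2, 24 h exposure. Detection: RT-PCR, 6-FAM labelling, CE fragment analysis. Endpoint fitted bidirectionally, DMSO = baseline.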

The target in assay [5] is Aryl hydrocarbon receptor (Homo sapiens) (UniProt P35869). The assay is described as follows: ATG_Ahr_CIS: Attagene CIS-FACTORIAL HepG2 Assay for human Aryl Hydrocarbon Receptor (Ahr) (AID 2282930). Particulars: HepG2 AhR cis-factorial reporter transcription; actives raise or lower the signal. In outline: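 Read-out: reporter mRNA quantified by RT-PCR with fluorescent primer extension and capillary electrophoresis. Human HepG2 liver cells carried transfected cis-promoter reporter units and were exposed to chemical for 24 h; gain or loss fitted relative to DMSO.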

Assay [6] in a line: ATG_AP_1_CIS: Attagene CIS-FACTORIAL HepG2 Assay for human Activator Protein 1 (AP-1) (AID 2282931). Particulars: HepG2 Attagene cis-factorial AP-1 reporter mRNA; actives raise or lower the signal. In a few lines: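 Cis-regulated reporter units transiently expressed in HepG2 report endogenous transcription-factor activity. Signal: reporter mRNA at 24 h, via RT-PCR and fluorescent capillary electrophoresis. Endpoint derived by bidirectional fitting, DMSO as negative control.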

Assay [7] is described as follows: ATG_AP_2_CIS: Attagene CIS-FACTORIAL HepG2 Assay for human Activator Protein 2 (AP-2) (AID 2282932). Particulars: HepG2 AP-2 cis-reporter, Attagene transcription factor profiling; actives raise or lower the signal. In outline:
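Multiplexed mRNA reporter assay in HepG2: cis-regulated units report endogenous factor activity after 24 h treatment. Fluorescence from capillary electrophoresis of RT-PCR products gives the signal, with DMSO as baseline.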

Assay [8] in a line: ATG_BRE_CIS: Attagene CIS-FACTORIAL HepG2 Assay for human Bone Morphogenetic Protein (BMP) Response Element (BRE) (AID 2282933). Particulars: HepG2 BMP response element reporter, Attagene transcription factor profiling; actives raise or lower the signal. In a few lines: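 Transient MRTU transfection of human HepG2 liver cells; 24 h compound treatment; total RNA isolated, reverse-transcribed, PCR-amplified, 6-FAM labelled, HpaI-cut, capillary electrophoresis. DMSO = negative control/baseline, bidirectional fit.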

Assay [9] is described as follows: APR_HepG2_NuclearSize_72hr: Apredica 72-hour HepG2 Assay for Nuclear Size (AID 2282925). Particulars: high-content imaging, actives raise or lower the signal. Here is the method:
APR_HepG2_72hr is a cell-based, multiplexed-readout assay that uses HepG2, a human liver cell line, with measurements taken at 72 hours after chemical dosing in a 384-well plate.APR_HepG2_NuclearSize_72hr is one of 10 assay component(s) measured or calculated from the APR_HepG2_72hr assay. It is designed to make measurements of cell phenotype, a form of morphology reporter, as detected with fluorescence intensity signals by HCS Fluorescent Imaging technology.Data from the assay component APR_HepG2_NuclearSize_72hr was analyzed into 1 assay endpoint. This assay endpoint, APR_HepG2_NuclearSize_72hr, was analyzed with bidirectional fitting relative to DMSO as the negative control and baseline of activity. Using a type of morphology reporter, measures of all nuclear dna for gain or loss-of-signal activity can be used to understand the signaling at the nuclear-level. Furthermore, this assay endpoint can be referred to as a primary readout, because this assay has produced multiple assay endpoints where this one serves a signaling function. To generalize the intended target to other relatable targets, this assay endpoint is annotated to the cell morphology intended target family, where the subfamily is organelle conformation.
Cells were treated with dimethyl sulfoxide (DMSO) as a solvent control at a final concentration of 0.5% v/v or with compounds in DMSO with a resulting final DMSO concentration of 0.5% v/v. Compound treatment was done at concentrations of 0.39, 0.78, 1.56, 3.12, 6.24, 12.5, 25, 50, 100, and 200 uM in duplicate on each plate. Cells were treated with compounds for 1, 24, or 72 hr. Carbonyl […] m-chloro-phenylhydrazone (CCCP) and taxol were used as positive controls for mitochondrial function and cytoskeletal stability, respectively; DMSO served as the negative control for this experiment. Cells were fixed by the direct addition of 50 uL formaldehyde in Hank's Balanced Salt Solution (HBSS) to a final concentration of 3.7%. After incubation in the fixation medium for 30 min at room temperature (293-298 K), cells were rinsed twice with HBSS and treated with cell permeabilization buffer (16 uL of 0.5% Triton X-100) for 10 min at room temperature (293-298 K) before labeling. For mitochondrial membrane potential and mitochondrial measurements, pre-fixed cells were incubated with 50 uL of MitoTracker Red CMXRos (Invitrogen) at a concentration of 250 nM for 30 min before fixation. In the remaining cases, post-fixed cells were labeled by incubation with a multiplexed mixture of primary antibodies in HBSS for 60 min at room temperature (293-298 K) to detect immunoreactivity of c-Jun (1:500), phospho-histone H3 (1:100), phospho-histone H2A.x (1:200), p53 (1:400), alpha-tubulin (1:200) and Hoechst 33342 (2 ug/mL). Cells were labeled for multiplexed imaging on two separate plates: a) Hoechst 33342, MitoTracker Red, phospho-histone H3, and alpha-tubulin, and b) Hoechst 33342, phospho-histone H2A.x, and c-Jun. A final rinse with HBSS (50 uL) was performed before analysis. The primary and secondary antibodies for the proteins were phospho-histone H3 (rabbit anti-phospho-histone H3 and FITC-donkey anti-rabbit IgG), phospho-histone H2A.x (mouse anti-phospho-histone H2A.x and FITC-donkey anti-mouse IgG), c-Jun (rabbit anti-phospho-c-Jun and Cy3-donkey anti-rabbit IgG), p53 (sheep anti-p53 and Cy5-donkey anti-sheep IgG), alpha-tubulin (mouse anti-alpha-tubulin and Cy5-donkey anti-mouse IgG). […]

The target of assay [10] is Retinoic acid receptor alpha (Homo sapiens) (UniProt P10276). The experiment in a line: ATG_DR5_RAR_CIS: Attagene CIS-FACTORIAL HepG2 Assay for human Retinoic Acid Receptor Alpha (RARE), DR5 submotif (AID 2282934).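 For AC50: reporter responds to endogenous RAR alpha beta and gamma in HepG2 not RARA alone.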 Particulars: HepG2 Attagene cis-factorial RARE DR5 reporter, mRNA; actives raise or lower the signal. In outline: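 Read-out: DR5-driven reporter transcript measured by RT-PCR, 6-FAM primer extension, HpaI digest and capillary electrophoresis. Human HepG2 liver cells carry transiently transfected cis-element reporter constructs; dosing lasts 24 h. Gain or loss of signal fitted against DMSO baseline.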

Where “and” joins values, the source holds several entries; their conditions need not be identical. Equal values may be shown once. More than one record can exist for a structure, and the calls need not agree. Calls of active or inactive are those of the source. Rule for the calls: active = hit-call score of the fitted dose curve at least 0.9, where 1 is the maximum; inactive = score below 0.9.

Chain of Retinoic acid receptor alpha (Homo sapiens) (P10276 whole entry, looked up): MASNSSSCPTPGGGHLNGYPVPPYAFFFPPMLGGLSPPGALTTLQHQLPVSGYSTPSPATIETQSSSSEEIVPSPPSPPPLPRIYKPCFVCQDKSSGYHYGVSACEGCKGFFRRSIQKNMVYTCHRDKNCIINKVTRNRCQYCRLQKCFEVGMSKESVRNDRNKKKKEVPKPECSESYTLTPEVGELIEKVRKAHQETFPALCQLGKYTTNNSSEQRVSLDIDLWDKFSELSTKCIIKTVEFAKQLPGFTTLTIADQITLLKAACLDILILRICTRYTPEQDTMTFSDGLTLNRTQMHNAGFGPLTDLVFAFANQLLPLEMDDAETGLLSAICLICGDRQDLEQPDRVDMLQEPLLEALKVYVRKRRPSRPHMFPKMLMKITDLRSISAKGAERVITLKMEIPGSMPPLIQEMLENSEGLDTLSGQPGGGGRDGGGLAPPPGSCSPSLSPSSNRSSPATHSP
Chain of CCAAT/enhancer-binding protein beta (Homo sapiens) (P17676 whole entry, looked up): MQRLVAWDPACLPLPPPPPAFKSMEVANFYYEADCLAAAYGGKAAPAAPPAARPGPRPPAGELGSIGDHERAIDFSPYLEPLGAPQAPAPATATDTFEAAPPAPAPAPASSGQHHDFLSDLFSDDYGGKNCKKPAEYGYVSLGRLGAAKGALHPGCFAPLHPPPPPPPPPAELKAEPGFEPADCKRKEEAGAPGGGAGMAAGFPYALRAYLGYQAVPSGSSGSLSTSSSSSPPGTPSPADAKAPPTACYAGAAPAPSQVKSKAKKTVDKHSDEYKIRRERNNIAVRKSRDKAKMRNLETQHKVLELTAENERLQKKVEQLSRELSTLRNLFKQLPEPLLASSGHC
Chain of Aryl hydrocarbon receptor (Homo sapiens) (P35869 whole entry, looked up): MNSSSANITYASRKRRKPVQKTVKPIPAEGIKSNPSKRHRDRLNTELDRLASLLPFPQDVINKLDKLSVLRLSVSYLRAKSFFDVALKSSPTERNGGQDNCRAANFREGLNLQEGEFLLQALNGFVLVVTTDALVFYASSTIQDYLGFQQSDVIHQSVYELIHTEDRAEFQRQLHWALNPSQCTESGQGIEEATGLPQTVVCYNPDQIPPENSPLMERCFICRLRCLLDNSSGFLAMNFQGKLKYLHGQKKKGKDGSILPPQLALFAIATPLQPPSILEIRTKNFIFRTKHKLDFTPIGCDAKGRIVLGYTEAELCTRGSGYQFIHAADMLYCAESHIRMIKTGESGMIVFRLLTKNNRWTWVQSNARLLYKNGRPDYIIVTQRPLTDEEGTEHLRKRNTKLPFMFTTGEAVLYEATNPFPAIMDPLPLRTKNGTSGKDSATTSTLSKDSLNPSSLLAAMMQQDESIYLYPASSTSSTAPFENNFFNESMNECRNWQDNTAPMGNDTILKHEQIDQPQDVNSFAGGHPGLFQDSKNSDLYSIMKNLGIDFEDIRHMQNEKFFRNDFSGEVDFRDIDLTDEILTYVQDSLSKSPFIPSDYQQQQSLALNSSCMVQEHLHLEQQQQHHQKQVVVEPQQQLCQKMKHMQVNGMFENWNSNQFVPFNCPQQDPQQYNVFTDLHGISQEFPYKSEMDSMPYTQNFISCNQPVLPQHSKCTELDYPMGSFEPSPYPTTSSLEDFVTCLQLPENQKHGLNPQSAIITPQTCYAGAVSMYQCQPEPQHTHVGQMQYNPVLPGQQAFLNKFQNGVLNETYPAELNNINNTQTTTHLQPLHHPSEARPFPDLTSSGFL

Broadly, the AC50 is the concentration giving half of the maximal activity seen. Turning to `c1ccc2c(c1)-c1ccc3ccc4cccc5cc-2c1c3c45`, the result in [1], in [2], in [3], in assay [4], in assay [6] and in assay [7] was inactive. The outcome in assay [8] was inactive. Besides, the AC50 in assay [5] is 543 nM (active).
As to `CCCCCCOC(C)=O`, the compound was called inactive in [1], in assay [2], in assay [3], in [4], in [5] and in assay [6]. Also, the outcome in [7] and in [8] was inactive.
As for `CCCCCCCCOS(=O)(=O)O`, the compound was called inactive in [1], in [2], in [3], in assay [4], in [5] and in [6]. The result in assay [7] and in [8] was inactive.
As to `CCC=C(C)C=O`, the outcome in assay [1], in [2], in assay [3], in assay [4], in assay [5] and in assay [6] was inactive. The call in [7] and in [8] was inactive.
In the case of `CC/C(=C(\c1ccccc1)c1ccc(OCCN(C)C)cc1)c1ccccc1`, the AC50 in assay [9] was 119 µM (active). Also, the compound was called inactive in assay [9], in [2], in assay [3], in assay [4], in [5] and in assay [7]. Further, the compound was called inactive in [8] and in assay [10].
For the compound `CCCCCC(=O)O[C@]1(C(C)=O)CC[C@H]2[C@@H]3CCC4=CC(=O)CC[C@]4(C)[C@H]3CC[C@@]21C`, the AC50 in assay [1] was 6.58 µM (active); in assay [2], 8.6 µM (active); in assay [6], 36.5 µM (active); in assay [8] it was 7.66 µM (active). Moreover, the compound was called inactive in assay [3], in assay [4], in assay [5] and in assay [7].
For the compound `CC1(C)[C@H](C=C(Cl)Cl)[C@H]1C(=O)OCc1cccc(Oc2ccccc2)c1`, the compound was classed as inactive in assay [1], in assay [2], in assay [3], in assay [4], in assay [5] and in assay [6]. Further, the call in assay [7] and in assay [8] was inactive.
With `Cc1cccc(C)c1`, the call in assay [1], in [2], in assay [3], in [4], in assay [5] and in assay [6] was inactive. The call in [7] and in assay [8] was inactive.
In the case of `O=C1OCc2ccccc21`, the call in assay [1], in assay [2], in assay [3], in assay [4], in [5] and in assay [6] was inactive. In addition, the result in assay [7] and in assay [8] was inactive.
Turning to `CCCCCCCCCCCCCCCCCC(=O)OCCCCCCCCCCCCCC(C)C`, the result in [1], in assay [2], in assay [3], in [4], in assay [5] and in assay [6] was inactive. The outcome in assay [7] and in [8] was inactive.
Turning to `COc1ccc2[nH]cc(CCNC(C)=O)c2c1`, the outcome in [1], in assay [2], in assay [3], in assay [4], in assay [5] and in [6] was inactive. The call in [7] and in [8] was inactive.
Consider `C#C[C@]1(O)CC[C@H]2[C@@H]3CCc4cc(O)ccc4[C@H]3CC[C@@]21C`, for which the compound was called inactive in [9], in assay [1], in assay [2], in assay [3], in assay [4] and in [5]. The compound was classed as inactive in assay [7], in assay [8] and in assay [10]. Moreover, the AC50 is 66.9 µM (active) and 26.4 µM (active) and 37 µM (active) in assay [1]; 158 µM (active) in [2]; 26.4 µM (active) and 26 µM (active) and 26.2 µM (active) in [3]; 100 µM (active) and 34 µM (active) in assay [4]; 19.8 µM (active) and 9.23 µM (active) in assay [5]; 167 µM (active) and 46.7 µM (active) in [7]. In addition, the AC50 was 75.6 µM (active) and 48.6 µM (active) in assay [8]; 61 µM (active) and 81.7 µM (active) and 24.8 µM (active) in assay [10].
Take `C=CCOC(=O)/C=C\C(=O)OCC=C`: the AC50 is 27.1 µM (active) in [1]; 63.8 µM (active) in assay [3]; 27.9 µM (active) in [4]; 61200 nM (active) in [5]; 21.7 µM (active) in [7]. Moreover, the result in assay [2], in [6] and in assay [8] was inactive.
